Growth inhibition data for 34 compounds are collected here from PubChem BioAssay (NCI).

A short description of test [1]: NCI Yeast Anticancer Drug Screen. Data for the rad50 strain (AID 155).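 Note: 0% = growth of vehicle-only cultures of the same strain.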 As to conditions: S. cerevisiae rad50 strain growth inhibition; at 50.0 µM; active compounds read high. Summed up:
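Vehicle-treated cultures provide the reference for the growth inhibition reported for compound-exposed, repair-deficient yeast.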

Test [2] in a line: NCI Yeast Anticancer Drug Screen. Data for the mec2-1 strain (AID 157). As to conditions: S. cerevisiae mec2-1 strain, at 50.0 µM, active compounds read high. Summed up:
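Mutant yeast (mec2-1) grown with compound; growth inhibition relative to vehicle control reported.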

Test [3] can be described thus: NCI Yeast Anticancer Drug Screen. Data for the sgs1 mgt1 strain (AID 161).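 Note: 0% = growth of cultures given vehicle only.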 As to conditions: S. cerevisiae sgs1 mgt1 strain, at 50.0 µM, active compounds read high. An outline of the steps:
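Growth of a repair-deficient yeast mutant was monitored after compound treatment and expressed as inhibition relative to vehicle-treated cultures.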

Test [4] in a line: NCI Yeast Anticancer Drug Screen. Data for the cln2 rad14 strain (AID 165).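 Note: 0% = growth equal to vehicle treated cultures.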 The note with it: S. cerevisiae cln2 rad14 strain, at 50.0 µM, active compounds read high. An outline of the steps: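 Readout is yeast growth inhibition versus vehicle-treated controls, using a strain with cln2 and rad14 alterations exposed to compound.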
Test [5] can be described thus: NCI Yeast Anticancer Drug Screen. Data for the bub3 strain (AID 167). The note with it: S. cerevisiae bub3 mutant strain, at 50.0 µM, active compounds read high. Summed up:
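Mutant yeast screening strain plus compound; vehicle-treated cultures serve as the 0% inhibition reference.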

A short description of test [6]: NCI Yeast Anticancer Drug Screen. Data for the mlh1 rad18 strain (AID 175). As to conditions: S. cerevisiae mlh1 rad18 strain growth inhibition; at 50.0 µM; active compounds read high. An outline of the steps:
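Genetically defined yeast (DNA repair-deficient) exposed to compounds; growth inhibition determined relative to vehicle.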

The panel holds about 79,000 compounds, 15% with a hit somewhere; the sample as a whole holds those more often. Active and inactive are the calls of the source. Cut-off read from the data, not from the text of the source: active = growth inhibition above about 70%; inactive = the rest.

On to `NCC(O)C(O)C(O)C(O)CO` (centres undefined), for which the growth inhibition was 13.2% (inactive) in test [1]; 6.8% (inactive) in test [2]; 15.1% (inactive) in test [3]; 23.2% (inactive) in test [4]; 18.1% (inactive) in test [5]; 0.95% (inactive) in test [6].
With `O=C(Nc1cccc(Cl)c1)c1ccc(Cl)cc1Cl`, the growth inhibition in test [1] is 1.95% (inactive); in test [2], 5.85% (inactive); in test [3], 2.2% (inactive); in test [4], -48.5% (inactive); in test [5], 20.6% (inactive); in test [6], 0.1% (inactive).
With `C=CCS(C)(=O)=O`, the growth inhibition is -13.8% (inactive) in test [1]; -18.6% (inactive) in test [2]; -11.8% (inactive) in test [3]; 5.7% (inactive) in test [4]; -0.8% (inactive) in test [5]; -3.65% (inactive) in test [6].
In the case of `CCN(C(C)=O)c1ccc([N+](=O)[O-])cc1`, the growth inhibition in test [1] is -11.9% (inactive); in test [2] it was -1.65% (inactive); in test [3], 2% (inactive); in test [4] it was -41.8% (inactive); in test [5], 3.05% (inactive); in test [6] it was -13.7% (inactive).
As for `CCC(C)c1c(N)n(S(=O)(=O)c2ccc(C)cc2)oc1=O` (centres undefined), the growth inhibition in test [1] is -25.2% (inactive); in test [2], 6.8% (inactive); in test [3], 6.4% (inactive); in test [4] it was -25% (inactive); in test [5], 16.6% (inactive); in test [6], -3.45% (inactive).
As to `O=Cc1ccc(Cl)c(Cl)c1`, the growth inhibition in test [1] was -3.55% (inactive); in test [2], -9.5% (inactive); in test [3], -18.8% (inactive); in test [4], -16.9% (inactive); in test [5], -5.85% (inactive); in test [6], -23.1% (inactive).
As to `CCOP(=O)(NC(c1ccccc1)c1ccccc1)OCC`, the growth inhibition in test [1] was 21.9% (inactive); in test [2], -15.2% (inactive); in test [3], 30.6% (inactive); in test [4] it was 5.55% (inactive); in test [5] it was 25.1% (inactive); in test [6] it was 28.8% (inactive).
Take `CCC1CCC(C)NC1` (centres undefined): the growth inhibition in test [1] is 26.4% (inactive); in test [2] it was 2.75% (inactive); in test [3] it was 17.2% (inactive); in test [4], 23.6% (inactive); in test [5], -7.05% (inactive); in test [6], 21.8% (inactive).
With `Nc1ccn(C2OC(CO)C(O)C2F)c(=O)n1` (centres undefined), the growth inhibition was 12.4% (inactive) in test [1]; 0.45% (inactive) in test [2]; 11.9% (inactive) in test [3]; 10.7% (inactive) in test [4]; -0.1% (inactive) in test [5]; -6.95% (inactive) in test [6].
Consider `CC(=O)Nc1ccc(C(=O)c2ccc(S(=O)(=O)Nc3ccccc3)cc2)cc1`, for which the growth inhibition in test [1] was 6.5% (inactive); in test [2], -9.15% (inactive); in test [3], 5.55% (inactive); in test [4], 16.9% (inactive); in test [5], 6.05% (inactive); in test [6], -14.4% (inactive).
As for `COc1cc(N)c2ncccc2c1Cl`, the growth inhibition is 17.6% (inactive) in test [1]; 3.55% (inactive) in test [2]; 24.4% (inactive) in test [3]; -0.05% (inactive) in test [4]; -7.3% (inactive) in test [5]; 30.4% (inactive) in test [6].
Turning to `CC(=O)C1C(=O)C(=O)N(c2ccc(Cl)c(Cl)c2)C1=O` (centres undefined), the growth inhibition in test [1] was -22.1% (inactive); in test [2], -21% (inactive); in test [3] it was -2.35% (inactive); in test [4], -14.4% (inactive); in test [5] it was -9.5% (inactive); in test [6] it was -24.9% (inactive).
For the compound `O=C(OCC1CCCO1)c1ccc([N+](=O)[O-])cc1` (centres undefined), the growth inhibition was 2.05% (inactive) in test [1]; 21.6% (inactive) in test [2]; 12.9% (inactive) in test [3]; 9.7% (inactive) in test [4]; 30.9% (inactive) in test [5]; 12.3% (inactive) in test [6].
Consider `CSc1nsc(N)n1`, for which the growth inhibition was -13.3% (inactive) in test [1]; 2.5% (inactive) in test [2]; -4.2% (inactive) in test [3]; -26.9% (inactive) in test [4]; 16.8% (inactive) in test [5]; 20.7% (inactive) in test [6].
Regarding `C=C(OC(C)=O)c1ccccc1`, the growth inhibition in test [1] was 6.45% (inactive); in test [2] it was -12.4% (inactive); in test [3] it was 5.8% (inactive); in test [4], -7.25% (inactive); in test [5] it was 28.3% (inactive); in test [6] it was 0.05% (inactive).
For the compound `N#Cc1ccc(OC(=O)Nc2cc(Cl)cc(Cl)c2)cc1`, the growth inhibition is -6.5% (inactive) in test [1]; -21.9% (inactive) in test [2]; -3.65% (inactive) in test [3]; 12.9% (inactive) in test [4]; -4% (inactive) in test [5]; -3.55% (inactive) in test [6].
In the case of `CSCCC(NC(=O)C(Cl)Cl)C(=O)O` (centres undefined), the growth inhibition was -31.6% (inactive) in test [1]; -3% (inactive) in test [2]; -4.1% (inactive) in test [3]; -49% (inactive) in test [4]; 17% (inactive) in test [5]; 3.4% (inactive) in test [6].
On to `Cc1ccccc1NC(=O)Oc1ccc(Cl)cc1C(=O)c1ccccc1`, for which the growth inhibition in test [1] was -0.15% (inactive); in test [2] it was -27.4% (inactive); in test [3], 18.7% (inactive); in test [4] it was 24.4% (inactive); in test [5], 21.2% (inactive); in test [6], 11.4% (inactive).
As to `Nc1c(O)c(S(=O)(=O)O)c(O)c2c1C(=O)c1ccccc1C2=O`, the growth inhibition in test [1] is 27.4% (inactive); in test [2] it was -2.7% (inactive); in test [3] it was 31.1% (inactive); in test [4] it was 30.9% (inactive); in test [5], 34.9% (inactive); in test [6] it was 33.6% (inactive).
`CCOC(=O)N[C@H]1CCc2cc(OC)c(OC)c(OC)c2-c2ccc(SC)c(=O)cc21`: the growth inhibition is 33.5% (inactive) in test [1]; -16.5% (inactive) in test [2]; 16.2% (inactive) in test [3]; 5.1% (inactive) in test [4]; 1.35% (inactive) in test [5]; -1.55% (inactive) in test [6].
Take `CSc1nc2[nH]ncc2c(=O)[nH]1`: the growth inhibition in test [1] is -19.8% (inactive); in test [2], 5.85% (inactive); in test [3], 15.4% (inactive); in test [4], -40.6% (inactive); in test [5] it was -3.05% (inactive); in test [6], -6.15% (inactive).
Take `COC(c1ccc2c(c1)OCO2)C(C)Br` (centres undefined): the growth inhibition was 7.45% (inactive) in test [1]; -4.4% (inactive) in test [2]; 13.6% (inactive) in test [3]; -31.1% (inactive) in test [4]; -8.9% (inactive) in test [5]; 6.55% (inactive) in test [6].
In the case of `CN1C(=O)NC(c2ccc(Cl)cc2)(c2ccc(Cl)cc2)C1=O`, the growth inhibition in test [1] was 44.9% (inactive); in test [2], 11.1% (inactive); in test [3] it was -23% (inactive); in test [4], -11.9% (inactive); in test [5], -8% (inactive); in test [6], 91% (active).
With `Nc1nc2nnc(-c3ccccc3)c(-c3ccccc3)n2n1`, the growth inhibition in test [1] was 12.8% (inactive); in test [2], 14.1% (inactive); in test [3], 6.4% (inactive); in test [4], 13.8% (inactive); in test [5] it was 9.65% (inactive); in test [6], -8.8% (inactive).
For `Cc1cc2nc(C)c(C)nc2cc1C`, the growth inhibition is -20.5% (inactive) in test [1]; -37.9% (inactive) in test [2]; -27.2% (inactive) in test [3]; 7.75% (inactive) in test [4]; -25.7% (inactive) in test [5]; -20.4% (inactive) in test [6].
For the compound `O=C(NC(=S)N1CC=CCC1)c1ccccc1`, the growth inhibition in test [1] was 13.5% (inactive); in test [2], 16.7% (inactive); in test [3], 26.4% (inactive); in test [4] it was -1.95% (inactive); in test [5], 45.5% (inactive); in test [6] it was 21.3% (inactive).
Take `O=C(Nc1ccccc1)c1ccco1`: the growth inhibition in test [1] is 12.3% (inactive); in test [2], 33.2% (inactive); in test [3], 13.8% (inactive); in test [4] it was -0.6% (inactive); in test [5], -1.55% (inactive); in test [6] it was 11.2% (inactive).
On to `COc1ccc2c(c1)Nc1ccccc1S2`, for which the growth inhibition in test [1] is -23.9% (inactive); in test [2], -23.5% (inactive); in test [3] it was -26.6% (inactive); in test [4] it was -1.6% (inactive); in test [5], -14.6% (inactive); in test [6], -16.2% (inactive).
As to `C/C(=N\Nc1ccc([N+](=O)[O-])cc1[N+](=O)[O-])c1ccc(Br)cc1`, the growth inhibition was -8.7% (inactive) in test [1]; -2.2% (inactive) in test [2]; 2.35% (inactive) in test [3]; -12.8% (inactive) in test [4]; 8.7% (inactive) in test [5]; 3.05% (inactive) in test [6].
Turning to `COc1cc(CC#N)c([N+](=O)[O-])cc1OC`, the growth inhibition in test [1] is -3.15% (inactive); in test [2] it was -22.1% (inactive); in test [3] it was -12.8% (inactive); in test [4], -39% (inactive); in test [5] it was -14.2% (inactive); in test [6], 0.4% (inactive).
Take `Cc1ccc(NC(=S)N2CCOCC2)cc1C`: the growth inhibition was 0.55% (inactive) in test [1]; -17.4% (inactive) in test [2]; 29.6% (inactive) in test [3]; 8.35% (inactive) in test [4]; 4.2% (inactive) in test [5]; -1.55% (inactive) in test [6].
Take `CN(C)c1ccc(O)c2c1CC1CC3C(N(C)C)C(=O)C(C(N)=O)=C(O)C3(O)C(=O)C1=C2O` (centres undefined): the growth inhibition was 60.8% (inactive) in test [1]; 29.7% (inactive) in test [2]; 68.2% (inactive) in test [3]; 18.4% (inactive) in test [4]; 3.6% (inactive) in test [5]; 32.9% (inactive) in test [6].
In the case of `Cc1cc(CC(=O)NCCO)n(CCO)c(=O)c1`, the growth inhibition in test [1] was -7.85% (inactive); in test [2], -21.5% (inactive); in test [3] it was 6.55% (inactive); in test [4], 6.25% (inactive); in test [5], -2.7% (inactive); in test [6], -2.9% (inactive).
On to `COc1cc(-c2ccc(NC(=O)CC(C)=O)c(OC)c2)ccc1NC(=O)CC(C)=O`, for which the growth inhibition is -17.8% (inactive) in test [1]; -26.6% (inactive) in test [2]; -3.35% (inactive) in test [3]; -5.3% (inactive) in test [4]; 5.95% (inactive) in test [5]; -14% (inactive) in test [6].
